# Assay outcomes (PubChem)
# VACV Venus inh: vaccinia inhibition (Venus reporter). 0.46% of 330,000 active. Vaccinia virus Venus reporter expression, fluorescence. AID 720580. Potency, µM (highest dose often 36.5 µM), for the others: top-dose activity change, negative = inhibition, most hits filed as inhibitors; calls by dose curve; tested in A549 cells; also: potency is read from the fitted curve at half-maximal effect; nearly all actives have a fitted effect of over 30% in size
# LASV entry inh: Lassa virus entry inhibition; Lassa virus pseudotype entry inhibition, cell reporter; Potency, µM (titrated, usually from 37.9 µM), inactives show at the top dose activity change, negative = inhibition, actives largely listed as inhibitors; 1.2% of 300,000 active; AID 540256; calls by dose curve; tested in HEK293 cells; also: potency is read from the fitted curve at half-maximal effect; nearly all actives have a fitted effect of over 50% in size
# Vaccinia mCherry: inhibitors of vaccinia virus infection (mCherry reporter signal); Vaccinia virus mCherry reporter infection, fluorescence; Potency, µM (titrated, usually from 36.5 µM), for the others: at the top dose activity change, negative = inhibition, actives largely listed as inhibitors; 0.63% of 310,000 active; AID 720579; calls by dose curve; tested in A549 cells; also: potency is read from the fitted curve at half-maximal effect; nearly all actives have a fitted effect of over 35% in size
# HCMV inh: human cytomegalovirus inhibition; AID 1259415; 4.5% of 410,000 active; activity change, negative = inhibition, % at 57.5 µM; HFF cells, HCMV-luciferase reporter, 72 h; hits give low values; in the data active = activity change below about -60%; inconclusive = no clear call, values can overlap the other calls; inactive = above about -39%
#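 Inhibition of viral replication was scored as loss of reporter luminescence in HFFs infected with HCMV-luciferase (MOI 1 PFU/cell) for 72 h; compounds tested at 2 doses, normalized to buffer and Salinomycin controls.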
# FMDV inh: blocks foot and mouth disease virus; FMDV antiviral cell-based qHTS; Potency, µM (highest dose often 57.9 µM), for inactives: at the highest dose activity change, negative = inhibition, usual class: inhibitors; 1.2% of 410,000 active; AID 1159524; calls by dose curve; tested in HEK293T cells; also: read-out not given here; potency is read from the fitted curve at half-maximal effect; nearly all actives have a fitted effect of over 45% in size
# Marburg entry inh: blocks Marburg virus binding to or entry into cells. Marburg virus pseudotyped entry inhibition, cell reporter. Potency, µM (doses to about 37.8 µM), for the others: at the highest dose activity change, negative = inhibition, hits mostly inhibitors. 1.8% of 300,000 active; calls by dose curve; tested in HEK293 cells; also: potency is read from the fitted curve at half-maximal effect
# * = called active by the depositor; i = inactive; ? = inconclusive; / = not tested or not shown; ! = not confirmed by another sample; [ ] = dose if it differs, or a comment. An excerpt weighted towards active compounds, which were near 6.5% of everything screened. % is scaled to controls: 0 for no effect and ±100 for the full control effect.
SMILES,VACV Venus inh,LASV entry inh,Vaccinia mCherry,HCMV inh,FMDV inh,Marburg entry inh
O=C(NCCc1csc(-c2ccc(C(F)(F)F)cc2)n1)c1ccc(F)c(F)c1,-12%,-26%[46.1 µM],-16%,-63*,20µM*,/
COc1cc2sc(-c3ccccc3OC)c(-c3ccc(OCCN4CCCCC4)cc3)c2cc1OC,?,/,-22%,-18,?,/
CC(C)CO/N=C1\C[C@@H](O)[C@@H](O)[C@@H]2[C@@H]3C(=O)N(C4CCCCC4)C(=O)[C@@H]3CC[C@@H]12,/,/,/,/,/,-14%[14.2 µM]
O=C(c1ccc(Cl)c(S(=O)(=O)Nc2ccc(F)cc2)c1)N1CCN(c2ccccn2)CC1,/,?,/,-18,-5%,15µM*
O=C1NCCN1C(=O)N1CCC[C@@H]1c1noc2cc3ccccc3cc12,/,/,/,3,/,/
O=C(NN=C1C[C@@H](O)[C@H](O)[C@H]2[C@@H]3C(=O)N(C[C@@H]4CCCO4)C(=O)[C@@H]3CC[C@H]12)OCc1ccccc1,/,2%[14.3 µM],/,/,/,?
Cc1cc(C(=O)N/N=C/c2ccc(-c3ccc([N+](=O)[O-])cc3C)o2)n[nH]1,-7%,-25%[46.1 µM],i,-15,-24%,0%[46.1 µM]
CC(=O)N1c2ccc(S(=O)(=O)N3CCN(c4ccc(C)cc4C)CC3)cc2CC1C (stereo unspecified),-27%,-10%[46.1 µM],?,?,?,/
Cc1ccc(-c2nn(C)c(=O)c3ccccc23)cc1CNC(=O)c1ccccc1,-14%,11µM*,-9%,-17,-19%,?
Cc1cc(C)c2nc(Nc3nc(CSc4nc5ccccc5[nH]4)cc(=O)[nH]3)nc(C)c2c1,-15%,3%[46.1 µM],-3%,-65*,?,6%[46.1 µM]
O=C(Nc1cccc(-c2nnc(-c3ccco3)o2)c1)c1ccccc1,-15%,-26%[46.1 µM],i,-2,-27%,?
O=C(Nc1ccc(F)cc1)C1CCN(c2nc3ccccc3nc2C(F)(F)F)CC1,-15%,15%[46.1 µM],-1%,-3,0%,/
CN(C)CCCNc1cc(O)c2ncccc2c1,/,/,/,-78*,?,/
COc1ccccc1-c1nnc(Sc2nc([N+](=O)[O-])nn2C)o1,/,-27%,/,-75*,28µM*,?
O=C(c1ccc(Br)s1)N(Cc1cccnc1)c1nc2ccc(F)cc2s1,-13%,1%[46.1 µM],-1%,14,-5%,/
Cc1ccc(-c2csc3ncnc(N4CCN(C(=O)c5ccco5)CC4)c23)cc1,-15%,?,-3%,-10,?,-30%
CSC(=S)NN=C(C)c1cccc(C)n1,?,?,?,-80*,5%,5µM*
CN(C)S(=O)(=O)n1cc(/C=C(\NC(=O)c2ccccc2Cl)C(=O)NCCCn2ccnc2)c2ccccc21,8%,-24%[46.1 µM],-6%,-105*!,23%,?
Cc1ccc(C)c(NC(=O)c2nc(S(=O)(=O)Cc3ccc(F)cc3)ncc2Cl)c1,-14%[7.34 µM],?,-17%[7.34 µM],-100*,28µM*,6%[46.1 µM]
CN1c2ccccc2[C@]23CCN(S(=O)(=O)C(F)(F)F)C2=Cc2ccccc2[C@H]13,/,/,/,4,/,/
COc1cccc(NC(=O)CSc2ccc(-c3sc(C)nc3C)nn2)c1,-20%,?,?,13,32µM*,?
O=S1(=O)N[C@@H](Cc2ccccc2)COc2cccc(NCCO)c21,/,/,/,-17,/,/
Cc1cccc(-n2ccnc2SCC(=O)Nc2cccc3ccccc23)c1,-4%,4%[46.1 µM],-4%,-23,0%,/
CCC1=Nc2cc(C(=O)NCCN(CC)CC)ccc2Sc2ccccc21,-11%,?,-12%,?,-17%,?
O=C1C(Cl)=C(Cl)C(=O)C(Cl)=C1Cl,-7%,/,i,/,-28%,/
SMILES,VACV Venus inh,LASV entry inh,Vaccinia mCherry,HCMV inh,FMDV inh,Marburg entry inh
O=C(Nc1ccc(Cl)cc1)N1CCC(c2nc(-c3ccc(F)cc3)no2)CC1,/,-27%,/,-91*,-21%,-29%
Cc1ccc2c(c1)C(c1ccc(F)cc1)N(C(=O)COc1ccc(Cl)cc1Cl)CC(=O)N2 (stereo unspecified),-22%,?,-18%,-60*,?,?
Cc1ccsc1C(=O)C1CCCN(Cc2cnc(N3CCOCC3)s2)C1 (stereo unspecified),-13%,?,-22%,-33,25µM*,?
Cc1cccc(NC(=O)CSc2nc3ccc(N4C(=O)c5ccccc5C4=O)cc3s2)c1C,/,-3%,/,3,17%,0%
CNC(=S)N/N=C/c1cccc(OCc2ccccc2F)c1,-25%,4µM*,-5%,6,-9%,?
COc1ccc2nc(SCC(C)=O)c(C#N)cc2c1,-19%,5.6µM*,i,27,-35%,?
COc1ccc(OC)c(CCNC(=O)c2cc3cccc4c3n2CCS4)c1,-5%,-25%[46.1 µM],-7%,0,4.5µM*,/
Cc1ccc(C2(CCNCc3ccc(N(C)C)cc3)CCOC(C(C)C)C2)cc1 (stereo unspecified),-21%,?,-7%,-39,-25%,?
CCOC(=O)CCN1C(=O)[C@@H]2[C@H]3[C@H](O)[C@H](O)CC(=NO[C@@H]4O[C@H](COC(C)=O)[C@@H](OC(C)=O)[C@H](OC(C)=O)[C@@H]4OC(C)=O)[C@H]3CC[C@H]2C1=O,/,/,/,/,/,-6%[14.2 µM]
Cc1ccc(N(C(=O)c2csnn2)C(C(=O)NC2CCCCC2)c2ccccn2)c(C)c1 (stereo unspecified),2%,-9%,i,-62*,18%,-4%[46.1 µM]
C=C(C)COc1ccc(-c2[nH]ncc2Oc2ccccc2OCC)c(O)c1,?,?,/,-17,-9%,?
Cc1cnc2ccc(I)cc2c1/C=C/c1ccc(N(C)C)cc1,-19%,/,-25%,/,/,/
Cc1ccc(NC(=O)c2ccc(Nc3ccccc3F)nc2)cc1,/,-1%,/,6,38%,42%
COc1cc(SC)ccc1C(=O)Nc1ccccn1,-22%,?,-13%,45,-56%,?
CCN1CCCC1CNC(=O)c1cc(N)ccc1OC (stereo unspecified),-10%,16%[46.1 µM],-11%,15,-4%,15%[46.1 µM]
C/C=C(\NNC(C)=O)c1ccc(O)cc1,-15%,/,-17%,/,/,/
Cc1nc(N)nc(Cl)c1Cc1ccc(Cl)cc1,-7%,-9%[46.1 µM],-28%,-61*,-13%,?
COc1ccccc1NC(=O)Nc1ccc(Cl)c(S(=O)(=O)Nc2ccccc2OC)c1,-7%,?,-8%,4,4%,?
COc1ccc(C(=O)Nc2cc(C(F)(F)F)ccc2-n2cnc3ccccc32)cc1,4%,0%,-9%,-73*,15%,?
O=[N+]([O-])c1cccc(-c2ccc(C(=S)N3CCN(c4ccc(F)cc4)CC3)o2)c1,-8%,17%,-11%,-24,-4%,?
Cc1cc([N+](=O)[O-])ccc1-c1ccc(/C=N/NC(=O)c2ccc(Br)o2)o1,/,/,/,-89*,?,/
CCOC(=O)C1=CCN(S(C)(=O)=O)C1c1ccc(Cl)cc1 (stereo unspecified),/,/,/,11,/,/
COc1cc(NC(=S)N2CCN(S(=O)(=O)c3ccc(F)cc3)CC2)cc(OC)c1,-6%,?,-13%,-24,5%,21%
Cc1nc2ccc(C(=O)N3CCOc4ccc(CN5CCOCC5)cc4C3)cc2nc1C,14%,/,-4%,/,1%,/
COCCN(C)c1ccc2c(-c3ccccc3OC)noc2n1,/,/,/,32,/,/
CC1=C(C#N)C(c2ccccc2)C2=C(N1)c1ccccc1C2=O (stereo unspecified),-25%,?,-23%,-71*,?,?
